Measured values: PubChem BioAssay AID2315 (National Center for Advancing Translational Sciences (NCATS), 2010)
Screen size: about 290,000 compounds; about 27,000 (9.3%) were called active. No stated cut-off is given here; in the data, active means inhibition mostly above about 28% (no sharp cut-off); inactive means mostly below about 43%. The list comes from a sample in which actives are over-represented; it also holds similar structures and randomly drawn compounds.

test: A qHTS for Small Molecule Inhibitors of Shiga Toxin; conditions: Vero cells, Shiga toxin protein synthesis inhibition reporter; at 38.7 µM, active compounds read high; further: 0% is about no effect

Row | SMILES | inhibition
1 | COCCNC(=O)c1ccc2nc(Cc3ccc(OC)c(OC)c3)oc2c1 | 30.7% (active)
2 | COc1ccc(S(=O)(=O)N2CCOCC2)cc1C(=O)NC1CCCCC1 | -17% (inactive)
3 | Cc1noc(C)c1C(=O)N1CCOCC1 | -7.37% (inactive)
4 | COc1ccc(/C=C2\SC(=S)N(CC(=O)NNC(=O)c3ccncc3)C2=O)cc1 | 30.3% (inactive)
5 | Cc1cc(SCc2c(F)cccc2Cl)nc(=O)[nH]1 | 5.47% (inactive)
6 | CC(C)(C)c1ccc(NC(=O)NCc2ccco2)cc1 | 74.2% (active)
7 | Cc1nnc(SCC(=O)Nc2cccc(N)c2)n1-c1ccccc1 | 4.15% (inactive)
8 | CSC(=S)N/N=C/c1c[nH]c2ccccc12 | 18.5% (inactive)
9 | CCc1ccc(N2CC(O)=C(c3nc4ccccc4c(=O)[nH]3)C2=N)cc1 | 23.1% (inactive)
10 | CNC(=O)c1sc(NCc2ccccc2OC)nc1C | 4.08% (inactive)
11 | C/C(=N\Nc1ccc(S(N)(=O)=O)cc1[N+](=O)[O-])c1cccs1 | 2.64% (inactive)
12 | CCc1nn(-c2cc(Oc3cccc4ccccc34)nc(-c3ccccc3)n2)c(N)c1C#N | -16.3% (inactive)
13 | CCOC(=O)c1[nH]c2c(c1-c1ccccc1)C(=O)CC(c1ccc(Cl)cc1)C2 (stereo unspecified) | -7.73% (inactive)
14 | O=C1c2ccccc2C(Nc2ccc3c(c2)OCCO3)N1Cc1ccco1 (stereo unspecified) | 75.3% (active)
15 | CCC(O)CNc1nc(-n2nc(C)cc2C)nc2sc3c(c12)CC(C)(C)OC3 (stereo unspecified) | -11.2% (inactive)
16 | CC(=O)c1cnc(-c2ccccc2)s1 | 59% (active)
17 | Cc1ccc(NC(=O)OCc2cncs2)cc1 | 70.8% (active)
18 | CC(=O)Nc1ccc(S(=O)(=O)NNC(=O)CCc2ccccc2)cc1 | -3.14% (inactive)
19 | CCOC(=O)Cn1c(=O)n(Cc2ccc(OC)cc2)c(=O)c2cccnc21 | -6.29% (inactive)
20 | CC(C)C(=O)OCC(=O)Nc1ccc2c(c1)CCC2 | 14.2% (inactive)
21 | CCOC(=O)c1ccc(NC2Nc3cc(C)nn3S2)cc1 (stereo unspecified) | 37.2% (inactive)
22 | COc1cccc(C(=O)Nc2nnc(S(=O)(=O)N(C)c3ccccc3)s2)c1 | 3.08% (inactive)
23 | Cc1cccc(C)c1-n1c(C)cc(/C=C2\C(=O)NN(c3ccccc3)C2=O)c1C | -7.74% (inactive)
24 | COC(=O)c1cc2c(N)c(C(=O)c3ccc(Cl)cc3)sc2nc1C(OC)OC | -1.42% (inactive)
25 | Cc1ccc(/C([O-])=C(/C(=S)NCc2ccco2)[n+]2ccccc2)cc1[N+](=O)[O-] | -8.48% (inactive)
26 | COc1ccc(NC(=O)c2cc(-c3cc(OC)c(OC)c(OC)c3)nc3ccccc23)c(OC)c1 | 15.1% (inactive)
